Results published in PubChem BioAssay (NCATS).
Results filed as inconclusive are left out. The source made the active and inactive calls. Unless noted, calls come from the whole dose curve; as a rule, active = well fitted curve in the direction sought with a large enough effect; inconclusive = small, poorly fitted or top-dose-only effect, or another doubt; inactive = no such curve, though single readings can be large; an effect the other way counts as inactive or inconclusive.

Assays:
[1] = qHTS assay for small molecule antagonists of peroxisome proliferator-activated receptor delta signaling (AID 588535); details: HEK293T PPARd-UAS-bla, beta-lactamase FRET ratio, 18 h; 460 nm channel;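 note: cells co-treated with a PPAR-delta agonist as stimulator during compound exposure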
In short: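 Reporter: UAS-bla under PPAR-delta response element, HEK293T host. Medium: 2% charcoal/dextran FBS. Dosing: titration, 18 hrs, 37 C. Detection: CCF4, 2 hrs RT, 405 ex/460 and 530 em.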

[2] = target: Peroxisome proliferator-activated receptor gamma (Homo sapiens) (UniProt P37231); assay: qHTS assay for small molecule agonists of peroxisome proliferator-activated receptor gamma signaling (AID 588536; active = well fitted curve in the direction sought with a large enough effect in the signal ratio, with a control signal flat, not every such curve was filed as active; the % refers to the signal ratio;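 note: 0% = DMSO basal wells and 100% = rosiglitazone at 2 µM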); details: HEK293 PPARg-UAS-bla, beta-lactamase ratio, 16 h, percent of rosiglitazone response, DMSO as zero; series mostly up to 76.7 µM
Peroxisome proliferator-activated receptor gamma (Homo sapiens), sequence (P37231 whole entry, looked up): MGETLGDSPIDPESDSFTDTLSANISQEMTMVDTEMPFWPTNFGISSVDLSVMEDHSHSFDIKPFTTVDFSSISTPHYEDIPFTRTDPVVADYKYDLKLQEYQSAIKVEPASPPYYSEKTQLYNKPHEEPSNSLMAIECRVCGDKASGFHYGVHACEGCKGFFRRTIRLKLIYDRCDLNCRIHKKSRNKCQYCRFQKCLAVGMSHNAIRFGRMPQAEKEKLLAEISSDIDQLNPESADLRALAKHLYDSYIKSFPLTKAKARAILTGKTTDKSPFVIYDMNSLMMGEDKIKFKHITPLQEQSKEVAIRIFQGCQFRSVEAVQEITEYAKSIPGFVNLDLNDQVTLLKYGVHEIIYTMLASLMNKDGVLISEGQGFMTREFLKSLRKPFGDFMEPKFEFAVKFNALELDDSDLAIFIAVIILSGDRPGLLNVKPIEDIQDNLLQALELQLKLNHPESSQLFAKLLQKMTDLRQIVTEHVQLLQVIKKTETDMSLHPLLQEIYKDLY
In short: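 GeneBLAzer PPAR-gamma-UAS-bla HEK293 cells in 1% charcoal/dextran-treated FBS medium were treated 16 h at 37 C with compounds. Beta-lactamase activity was read by CCF4 ratio (460/530 nm). Response was normalized to 2 uM rosiglitazone (100%) and DMSO, then Hill-fitted for EC50 and efficacy.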

[3] = target: Peroxisome proliferator-activated receptor gamma (Homo sapiens) (UniProt P37231); assay: qHTS assay for small molecule antagonists of peroxisome proliferator-activated receptor gamma signaling (AID 588537; active = well fitted inhibition curve with a large enough effect in the signal ratio, with a control signal flat, not every such curve was filed as active; the % refers to the signal ratio;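 note: reporter cells co-stimulated with 50 nM rosiglitazone agonist during compound treatment; % of control where 0% means no effect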); details: HEK293 PPARg-UAS-bla, beta-lactamase ratio, antagonist mode; series mostly up to 76.8 µM
In short: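 We seeded GeneBLAzer HEK293 reporter cells at 3000 per well, allowed 6-6.5 h attachment at 37 C, then co-treated with test compound titrations and 50 nM rosiglitazone overnight (16 h). Inhibition was quantified from 460/530 nm emission ratios.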

[4] = target: Vitamin D3 receptor (Homo sapiens) (UniProt P11473); assay: qHTS assay for small molecule antagonists of vitamin D receptor signaling (AID 588541; calls by dose curve;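 note: receptor activated by calcitriol during compound treatment; % is set by controls: 0 for no effect and ±100 for the full control effect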); details: HEK293T VDR-UAS-bla, beta-lactamase ratio, antagonist mode; series mostly up to 76.7 µM
Vitamin D3 receptor (Homo sapiens), sequence (P11473 whole entry, looked up): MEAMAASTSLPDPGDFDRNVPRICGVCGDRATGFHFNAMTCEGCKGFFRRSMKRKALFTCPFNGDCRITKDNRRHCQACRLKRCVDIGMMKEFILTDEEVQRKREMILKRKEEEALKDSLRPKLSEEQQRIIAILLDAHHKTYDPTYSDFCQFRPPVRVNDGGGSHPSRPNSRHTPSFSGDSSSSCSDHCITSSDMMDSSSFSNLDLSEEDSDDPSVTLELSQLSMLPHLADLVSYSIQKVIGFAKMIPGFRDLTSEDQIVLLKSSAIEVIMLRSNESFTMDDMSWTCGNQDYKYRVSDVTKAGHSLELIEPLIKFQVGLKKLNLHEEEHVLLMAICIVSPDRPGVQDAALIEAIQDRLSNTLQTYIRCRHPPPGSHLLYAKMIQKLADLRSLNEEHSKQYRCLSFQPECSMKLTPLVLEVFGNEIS
In short: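 VDR-UAS-bla HEK293T cells (2000/well, 2% charcoal-stripped FBS) were treated with titrated compounds plus 1-alpha,25-dihydroxyvitamin D3 (50 nM or 3 nM final) for 16 h at 37 C. CCF4 beta-lactamase fluorescence was read; Hill fits gave IC50.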

[5] = target: Vitamin D3 receptor (Homo sapiens) (UniProt P11473); assay: qHTS assay for small molecule agonists of vitamin D receptor signaling (AID 588543; calls by dose curve;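 note: 0% = DMSO basal and 100% = reference agonist control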); details: HEK293T VDR-UAS-bla, beta-lactamase ratio, 16 h; series mostly up to 76.8 µM
In short: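 VDR-UAS-bla HEK293T cells, 2000/well, 2% charcoal-stripped FBS; compound titration 16 h at 37 C; CCF4 beta-lactamase ratio read. Normalized to 50 nM 1-alpha,25-dihydroxyvitamin D3 (100%) and DMSO; Hill fit gives EC50, efficacy.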

[6] = qHTS assay for small molecule agonists of retinoid X receptor alpha signaling (AID 588544; calls by dose curve;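 for activation: 0% = DMSO basal wells and 100% = reference agonist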); details: HEK293T RXRa-UAS-bla, beta-lactamase reporter, 18 h; 530 nm emission
[7] = target: Retinoic acid receptor RXR-alpha (Homo sapiens) (UniProt P19793); assay: as above; details: HEK293T RXRa-UAS-bla, beta-lactamase reporter, 18 h; series mostly up to 76.7 µM
Retinoic acid receptor RXR-alpha (Homo sapiens), sequence (P19793 whole entry, looked up): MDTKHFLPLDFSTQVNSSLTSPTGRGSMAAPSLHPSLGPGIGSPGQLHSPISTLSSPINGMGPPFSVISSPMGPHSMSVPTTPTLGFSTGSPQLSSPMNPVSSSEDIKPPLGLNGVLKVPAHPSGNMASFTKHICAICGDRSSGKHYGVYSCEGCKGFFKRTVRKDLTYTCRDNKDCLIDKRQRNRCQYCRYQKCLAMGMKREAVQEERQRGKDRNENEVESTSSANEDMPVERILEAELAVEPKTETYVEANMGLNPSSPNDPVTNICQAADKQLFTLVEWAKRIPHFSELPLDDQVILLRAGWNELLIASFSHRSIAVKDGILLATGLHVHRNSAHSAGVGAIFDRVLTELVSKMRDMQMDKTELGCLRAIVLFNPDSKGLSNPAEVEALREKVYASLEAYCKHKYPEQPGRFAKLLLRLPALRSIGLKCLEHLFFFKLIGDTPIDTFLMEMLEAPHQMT

[8] = target: Thyroid hormone receptor beta (Homo sapiens) (UniProt P10828); assay: qHTS assay for small molecule agonists of thyroid hormone receptor beta signaling (AID 588545; calls by dose curve); details: TR-UAS-bla GripTite HEK 293, beta-lactamase ratio, agonist mode, 18 h; series mostly up to 76.7 µM
Thyroid hormone receptor beta (Homo sapiens), sequence (P10828 whole entry, looked up): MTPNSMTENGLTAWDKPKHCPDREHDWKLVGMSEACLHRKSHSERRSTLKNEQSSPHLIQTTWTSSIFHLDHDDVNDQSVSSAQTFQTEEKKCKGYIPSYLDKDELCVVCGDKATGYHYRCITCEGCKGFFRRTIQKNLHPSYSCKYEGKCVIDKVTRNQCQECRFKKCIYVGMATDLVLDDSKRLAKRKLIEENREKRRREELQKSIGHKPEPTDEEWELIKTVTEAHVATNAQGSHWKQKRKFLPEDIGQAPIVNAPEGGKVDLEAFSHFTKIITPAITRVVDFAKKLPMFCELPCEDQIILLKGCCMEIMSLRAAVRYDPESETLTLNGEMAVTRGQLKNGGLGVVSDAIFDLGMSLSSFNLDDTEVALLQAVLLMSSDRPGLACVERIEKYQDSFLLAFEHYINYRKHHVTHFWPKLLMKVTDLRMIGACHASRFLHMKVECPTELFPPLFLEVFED
In short: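 Cells (2500/well) were seeded, incubated 4 hrs at 37 C, dosed with a compound series, incubated 18 hrs, loaded with CCF4 dye for 2 hrs at RT, then read for fluorescence. Data were scaled between DMSO (0%) and 10 nM T3 (100%).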

[9] = qHTS assay for small molecule antagonists of retinoid X receptor alpha signaling (AID 588546; active = well fitted inhibition curve with a large enough effect in the signal ratio, with a control signal flat, not every such curve was filed as active; the % refers to the signal ratio;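 note: cells stimulated with 9-cis-retinoic acid as agonist; % is set by controls: 0 for no effect and ±100 for the full control effect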); details: HEK293T RXRa-UAS-bla, beta-lactamase ratio, antagonist mode; measured here: W530 green channel, cytotoxicity proxy
In short: (§1)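 Beta-lactamase reporter inhibition, read as CCF4 fluorescence ratio (ex 405, em 460/530 nm) after 2 h at RT. HEK293T UAS-bla cells, 2500/well, were stimulated with 9-cis-RA at 500 or 100 nM final alongside test compound for 18 h at 37 C.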

[10] = target: Retinoic acid receptor RXR-alpha (Homo sapiens) (UniProt P19793); assay: as above; details: HEK293T RXRa-UAS-bla, beta-lactamase ratio, antagonist mode
In short: as §1

[11] = qHTS assay for environmental chemicals that activate the Aryl hydrocarbon Receptor (AhR) signaling pathway (AID 651777); details: 1A2-DRE human hepatoma cells, luciferase, 24 h; activation: stronger effect = higher value; note: % of control where 0% means no effect; nearly all actives have a fitted effect of over 15% in size
In short: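 Concentration–response screening used 1,200 1A2-DRE cells per well, 24 hr compound exposure (37 C, 5% CO2), and One-Glo luminescence as the AhR-driven CYP1A2 reporter signal.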

[12] = target: Peroxisome proliferator-activated receptor alpha (Homo sapiens) (UniProt Q07869); assay: qHTS assay for small molecule agonists of the peroxisome proliferator-activated receptor alpha (PPARalpha) signaling pathway (AID 651778); details: PathHunter PPARalpha complementation, chemiluminescence, 6 h; max response: stronger effect = higher value; note: % of control where 0% means no effect
Peroxisome proliferator-activated receptor alpha (Homo sapiens), sequence (Q07869 whole entry, looked up): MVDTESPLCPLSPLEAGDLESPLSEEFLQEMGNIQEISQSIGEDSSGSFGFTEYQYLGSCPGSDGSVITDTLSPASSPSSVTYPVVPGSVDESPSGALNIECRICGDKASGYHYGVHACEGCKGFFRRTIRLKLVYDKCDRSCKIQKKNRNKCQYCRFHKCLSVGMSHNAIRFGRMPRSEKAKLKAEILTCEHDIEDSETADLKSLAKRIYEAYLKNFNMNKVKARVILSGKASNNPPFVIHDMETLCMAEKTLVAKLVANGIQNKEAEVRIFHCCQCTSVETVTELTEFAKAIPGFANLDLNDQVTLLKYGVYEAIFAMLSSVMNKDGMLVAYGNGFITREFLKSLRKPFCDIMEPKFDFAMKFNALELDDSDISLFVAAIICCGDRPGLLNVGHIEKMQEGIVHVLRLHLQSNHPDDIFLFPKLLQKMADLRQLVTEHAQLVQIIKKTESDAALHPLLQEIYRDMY
In short: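 Cells plated at 2,000/well and held overnight at 37 C, 5% CO2, then compound added by pin tool for 6 hr; after PathHunter detection reagent and 60 min at room temperature, chemiluminescence from enzyme complementation was read.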

[13] = qHTS assay for small molecule agonists of the antioxidant response element (ARE) signaling pathway measured by Nrf2-dependant transcriptional activity (AID 720636; active = well fitted curve in the direction sought with a large enough effect in the repeat runs; an effect the other way counts as inactive or inconclusive;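 note: HepG2 cells with an ARE-driven luciferase reporter; % of control where 0% means no effect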); details: ARE-luc HepG2, Nrf2 luciferase reporter, 16 h; series mostly up to 92.4 µM
In short: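 Attachment 6 hr at 37 C, then compound versus DMSO vehicle for 16 hr in ARE-luc HepG2 cells (1% dialyzed FBS); luminescence recorded 30 min after ONE-Glo addition at room temperature.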

[14] = qHTS assay for small molecule agonists of the antioxidant response element (ARE) signaling pathway measured by Nrf2-dependant transcriptional activity - cell viability counter screen (AID 720653; active = well fitted curve in the direction sought with a large enough effect in the repeat runs; an effect the other way counts as inactive or inconclusive; note: % is set by controls: 0 for no effect and ±100 for the full control effect); details: ARE-bla HepG2 viability, CellTiter-Glo ATP luminescence, 16 h; max response: stronger effect = lower value
In short: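 ARE-bla HepG2 cells (2,000/well) rested 5 hrs at 37C/5% CO2, then exposed to compounds in DMSO for 16 hrs. Viability was read in the same wells as intracellular ATP by luminescence, 30 min at room temperature after reagent addition.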

[15] = qHTS assay for cell viability of HEK293 cells (AID 743288); details: ATP luminescence (CellTiter-Glo), 18 h; max response: stronger effect = lower value; note: nearly all actives have a fitted effect of over 50% in size; note: potency is the fitted concentration of half-maximal effect; for max response: % is set by controls: 0 for no effect and ±100 for the full control effect
In short: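 Parental HEK293 cells, 2,000 per well, preincubated at least 5 h at 37 C, then exposed to compounds in DMSO for 18 h at 37 C. Viability by CellTiter-Glo ATP luminescence after 30 min at room temperature.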

[16] = qHTS assay for cell viability of the p53RE-bla HCT-116 cell line (AID 743292); details: p53RE-bla HCT-116 viability, ATP luminescence, 16 h; series mostly up to 95 µM; note: nearly all actives have a fitted effect of over 55% in size; note: potency is the fitted concentration of half-maximal effect
In short: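 Compound-exposed HCT-116 (p53RE-bla) cells, 4,000 per well, were kept 16 h at 37 C following a 5 h preincubation. Cell number was estimated from total ATP by CellTiter-Glo luminescence read after 30 min at room temperature.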

[17] = target: Nuclear receptor subfamily 1 group I member 2 (Rattus norvegicus) (UniProt Q9R1A7); assay: qHTS assay for small molecule activators of the rat pregnane X receptor (rPXR) signaling pathway (AID 651751; call rule not given here; note: 0% is about no effect); details: rPXR reporter cells, luciferase (One-Glo), 24 h
Nuclear receptor subfamily 1 group I member 2 (Rattus norvegicus), sequence (Q9R1A7 whole entry, looked up): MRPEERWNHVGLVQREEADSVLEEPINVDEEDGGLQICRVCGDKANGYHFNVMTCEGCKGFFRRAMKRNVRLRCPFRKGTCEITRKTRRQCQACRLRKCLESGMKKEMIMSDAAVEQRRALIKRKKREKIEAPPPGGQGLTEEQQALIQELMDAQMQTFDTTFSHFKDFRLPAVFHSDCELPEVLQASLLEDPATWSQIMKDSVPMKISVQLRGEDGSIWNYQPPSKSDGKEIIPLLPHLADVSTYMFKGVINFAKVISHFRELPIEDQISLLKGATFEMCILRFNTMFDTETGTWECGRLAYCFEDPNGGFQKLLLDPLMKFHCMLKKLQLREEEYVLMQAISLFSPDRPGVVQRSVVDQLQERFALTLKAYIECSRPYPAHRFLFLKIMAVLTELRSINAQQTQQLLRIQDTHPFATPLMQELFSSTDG

[18] = qHTS assay for small molecule activators of the human pregnane X receptor (PXR) signaling pathway (AID 720659; call rule not given here; note: 0% is about no effect); details: DPX-2 HepG2 CYP3A4-luciferase, 24 h; series mostly up to 92.3 µM
[19] = qHTS assay for small molecule activators of the p53 signaling pathway (AID 651743; active = well fitted activation curve with a large enough effect in the signal ratio, not every such curve was filed as active; the % refers to the signal ratio; note: % of control where 0% means no effect); details: HCT-116 p53RE-bla, beta-lactamase FRET ratio, 16 h; activation: stronger effect = higher value
In short: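 Cell-based beta-lactamase reporter (p53 response elements, HCT-116 background). After a 5-hour preincubation, cells received compound for 16 hours at 37 C; substrate development ran 2 hours at room temperature.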

[20] = target: Glucocorticoid receptor (Homo sapiens) (UniProt P04150); assay: qHTS assay for small molecule agonists of glucocorticoid receptor signaling (AID 588532; active = well fitted curve in the direction sought with a large enough effect in the signal ratio, with a control signal flat; the % refers to the signal ratio;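 note: 100% = dexamethasone at 0.1 µM and 0% = DMSO only wells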); details: HeLa MMTV-bla, beta-lactamase ratio, agonist, 18 h; stronger effect = higher value; percent of dexamethasone control, DMSO zero
Glucocorticoid receptor (Homo sapiens), sequence (P04150 whole entry, looked up): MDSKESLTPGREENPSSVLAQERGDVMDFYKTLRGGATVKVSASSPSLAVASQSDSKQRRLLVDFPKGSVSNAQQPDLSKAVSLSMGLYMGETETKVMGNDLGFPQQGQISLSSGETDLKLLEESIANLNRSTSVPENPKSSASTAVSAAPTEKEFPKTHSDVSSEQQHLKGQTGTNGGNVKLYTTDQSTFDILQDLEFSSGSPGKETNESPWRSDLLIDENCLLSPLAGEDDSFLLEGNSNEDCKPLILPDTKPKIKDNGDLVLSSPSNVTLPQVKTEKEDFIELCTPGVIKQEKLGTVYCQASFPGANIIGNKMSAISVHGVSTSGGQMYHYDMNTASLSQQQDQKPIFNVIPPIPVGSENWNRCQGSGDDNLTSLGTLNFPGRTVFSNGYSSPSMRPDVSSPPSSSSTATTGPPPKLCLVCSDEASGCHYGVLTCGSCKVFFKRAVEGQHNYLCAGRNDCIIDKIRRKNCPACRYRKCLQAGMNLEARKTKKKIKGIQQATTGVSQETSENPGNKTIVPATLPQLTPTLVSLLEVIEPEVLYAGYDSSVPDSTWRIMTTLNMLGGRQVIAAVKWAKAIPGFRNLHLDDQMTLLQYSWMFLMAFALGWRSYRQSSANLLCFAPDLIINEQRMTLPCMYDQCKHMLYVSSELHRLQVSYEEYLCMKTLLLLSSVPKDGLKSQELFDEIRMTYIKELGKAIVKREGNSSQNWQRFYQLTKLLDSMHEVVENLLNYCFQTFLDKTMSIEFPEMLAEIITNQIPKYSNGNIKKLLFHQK
In short: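 MMTV-bla HeLa, beta-lactamase reporter; medium with 1% charcoal/dextran-stripped FBS; cpds up to 92 uM, 18 h, 37 C; CCF4 readout 460/530 nm; Hill fit → EC50, efficacy vs 0.1 uM dexamethasone = 100%.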

CCCCCCCCCCCCCCCO
-3.46%: max response [9]
-44.9%: max response [1]
inactive: outcome [2] | Potency [3] | Potency [4] | outcome [5] | Potency [7] | Potency [8] | max response [10] -24% | activation [11] 2.17% | max response [12] 0.401% | Potency [13] | max response [14] -7.38% | max response [15] -19.2% | Potency [16] | max response [17] 3.48% | outcome [18]
-7.63%: max response [6]

CCCC/C=C\CCCCCCCCCC=O
-21.9%: max response [1]
-13.9%: max response [9]
inactive: outcome [2] | Potency [4] | outcome [5] | Potency [8] | max response [10] 6.53% | activation [19] 0.222% | activation [11] 1.27% | max response [12] 7.85% | Potency [13] | max response [14] -12.8% | max response [15] 3.95% | max response [17] 4.56% | outcome [18]

CCCCCCC(C)(C)S
-19.5%: max response [6]
-14.4%: max response [9]
inactive: activation [20] -11% | outcome [2] | Potency [3] | Potency [7] | Potency [8] | max response [10] 4.42% | activation [11] -1.46% | max response [12] -1.64% | Potency [13] | max response [14] -9.96% | max response [15] -17.8% | max response [17] -1.98% | outcome [18]

COCCOCCOCCOC
inactive: activation [20] -5.4% | outcome [2] | Potency [3] | Potency [4] | Potency [7] | Potency [8] | max response [10] 2.59% | activation [19] 0.451% | activation [11] -0.0635% | max response [12] -0.298% | max response [14] 1.56% | max response [15] -11.9% | Potency [16] | max response [17] -0.732% | outcome [18]
0.474%: max response [9]
-14.6%: max response [6]

CS(C)=O
-13.1%: max response [9]
inactive: activation [20] -5.87% | outcome [2] | Potency [3] | Potency [4] | outcome [5] | Potency [8] | max response [10] 10.4% | activation [19] 1.22% | activation [11] 0.193% | max response [12] 0.892% | Potency [13] | max response [14] 16.4% | max response [15] 1.99% | Potency [16] | max response [17] 2.97% | outcome [18]
23%: max response [1]

COC(OC)(C(=O)c1ccccc1)c1ccccc1
-1.48%: max response [6]
-15.2%: max response [9]
inactive: activation [20] -8.93% | outcome [2] | Potency [3] | Potency [4] | outcome [5] | Potency [7] | Potency [8] | max response [10] -6.2% | activation [11] 1.33% | max response [12] -0.253% | max response [14] 5.37% | max response [15] -5.41% | Potency [16] | max response [17] 3.76% | outcome [18]
13.5%: max response [1]

CCCCCCCC[Si](OCC)(OCC)OCC
-6.97%: max response [9]
inactive: activation [20] -8.51% | outcome [2] | Potency [3] | Potency [4] | outcome [5] | Potency [8] | max response [10] -6.63% | activation [11] 0.203% | max response [12] 0.0712% | Potency [13] | max response [14] 5.53% | max response [15] 0.144% | Potency [16] | max response [17] 6.41% | outcome [18]
2.69%: max response [1]

CCCCC(CC)COC(=O)CS (stereo not drawn)
-9.5%: max response [9]
inactive: activation [20] 8.21% | Potency [4] | outcome [5] | Potency [7] | Potency [8] | max response [10] 2.49% | activation [19] -0.039% | max response [12] -1.44% | Potency [13] | max response [14] 1.32% | max response [15] -2.56% | Potency [16] | max response [17] 0.0458% | outcome [18]
-9.7%: max response [6]

S=C(S)NCCNC(=S)S
inactive: outcome [2] | Potency [3] | outcome [5] | Potency [8] | activation [11] 0.998% | max response [12] 0.0068% | max response [14] -0.0675% | max response [15] -6.97% | Potency [16] | max response [17] -0.407%

CC(C)C(=O)OC(=O)C(C)C
-11.3%: max response [6]
inactive: activation [20] -15% | Potency [4] | Potency [7] | Potency [8] | max response [10] -4.54% | activation [19] -7.19% | max response [12] -0.54% | Potency [13] | max response [14] -7.37% | max response [15] -4.79% | Potency [16] | max response [17] -1.65%
-12.1%: max response [9]
1.13%: max response [1]

CCC(O)OCCCOC (stereo not drawn)
inactive: activation [20] -7.43% | outcome [2] | Potency [3] | Potency [4] | outcome [5] | Potency [7] | Potency [8] | max response [10] 5.03% | activation [19] -2.25% | activation [11] 0.32% | max response [12] -1.52% | Potency [13] | max response [14] 4.51% | max response [15] -3.1% | Potency [16] | max response [17] 1.86% | outcome [18]
-12.7%: max response [9]
-7.67%: max response [6]
-0.797%: max response [1]

CC/C(=C(\c1ccc(O)cc1)c1ccc(OCCN(C)C)cc1)c1ccccc1
inactive: activation [20] -2.75% | activation [11] -12.4% | max response [12] -2.87%
active: Potency [15] 25.1 µM | Potency [16] 39.8 µM

Brc1ccc(Oc2ccc(Br)cc2)cc1
-2.23%: max response [9]
inactive: Potency [4] | outcome [5] | Potency [8] | max response [10] 3.5% | activation [19] 0.901% | max response [12] 4.27% | Potency [13] | max response [14] -9.27% | max response [15] -10% | Potency [16] | max response [17] -1.1% | outcome [18]
0.317%: max response [1]
